# PubChem BioAssay
# Activity calls are given as the source filed them.
# Key:
# [1] = system: XIP peptide (Xip251-270) binding; test: small-molecule binders of XIP peptide, primary screen, biochemical, small-molecule microarray, fluorescence 635/667 nm, 0.1 µg/mL protein (AID 1182); conditions: fluorescent protein binding, 635 nm, higher = more signal, called active from +8 up or from −8 down
# XIP peptide (Xip251-270) = test: small-molecule binders of XIP peptide, primary screen, biochemical, small-molecule microarray, fluorescence 635/667 nm, 0.5 µg/mL protein (AID 1183); conditions: small-molecule microarray binding, fluorescence 635 nm; higher = more signal
# [2] = Plasmodium falciparum growth inhibition, primary screen, strain 3D7, DAPI fluorescence, 100 nL (AID 1184);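 note: parasites grown inside human red blood cells in medium with human serum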; conditions: P. falciparum 3D7 growth, 3 d, higher = more signal
# [3] = target: Homeobox protein Hox-A13 (Mus musculus) (UniProt Q62424); test: inhibitors of HoxA13-DNA binding, primary screen, biochemical, fluorescence polarization, labeled oligonucleotide (AID 1185); conditions: 15 min, higher = more signal, called active from +8 up or from −8 down
# Chain of Homeobox protein Hox-A13 (Mus musculus) (Q62424 whole entry, looked up): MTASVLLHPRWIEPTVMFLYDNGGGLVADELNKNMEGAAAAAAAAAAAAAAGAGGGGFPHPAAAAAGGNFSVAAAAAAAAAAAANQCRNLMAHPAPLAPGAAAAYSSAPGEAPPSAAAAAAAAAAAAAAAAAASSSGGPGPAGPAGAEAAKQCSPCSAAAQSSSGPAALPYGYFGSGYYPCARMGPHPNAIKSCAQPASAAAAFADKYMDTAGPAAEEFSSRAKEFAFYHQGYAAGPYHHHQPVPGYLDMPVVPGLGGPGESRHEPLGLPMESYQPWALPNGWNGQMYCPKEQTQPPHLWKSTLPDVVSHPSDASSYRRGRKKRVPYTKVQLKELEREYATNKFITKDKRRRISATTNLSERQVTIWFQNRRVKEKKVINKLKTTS
Structure (SMILES),composite z-score [1],composite z-score (XIP peptide (Xip251-270)),z-score [2],z-score [3]
O=c1n(Cc2cc3c(cc2Cl)OCO3)c(=O)n2n1CC[C@@H]1C(=NOCc3ccccc3)[C@H]3O[C@H]3[C@@H](O)[C@@H]12,0.0872 (inactive),-0.0262,0.0783,0.962 (inactive)
C=COC[C@@H]1CN2[C@@H](CC[C@@H](C)[C@@H]2c2ccc(Br)cc2)C(=O)O1,-0.0657 (inactive),0.103,-0.977,-2.54 (inactive)
CC1O[C@H]2C3=C(C(=O)[C@@H]4O[C@@H]4[C@H]3O)[C@@H]1C1[C@@H](C)OC=C3[C@H](O)C4O[C@@H]4C(=NOCc4ccccc4)[C@]312 (some centres undefined),-0.319 (inactive),0.563,-0.352,-1.93 (inactive)
Cc1ccc(S(=O)(=O)NC(CCc2ccccc2)CC(=O)C(C)(C)C)cc1 (centres undefined),0.275 (inactive),-0.113,-0.268,-3.68 (inactive)
O=C1CCCC=C1C(CCc1ccccc1)OC(=O)c1ccc(Br)cc1 (centres undefined),0.622 (inactive),-0.198,-0.108,-1.88 (inactive)
CCO[C@H](c1cc(OC)cc([N+](=O)[O-])c1OC)[C@H](C)C=CCC(=O)OC,-0.128 (inactive),0.325,-0.0866,-0.64 (inactive)
CON=C1[C@H]2CCn3c(=O)n(-c4ccccc4)c(=O)n3[C@H]2[C@H](O)[C@@H]2O[C@H]12,-0.0682 (inactive),0.491,-0.573,-0.465 (inactive)
O=C1C[C@@H](O)[C@@H](O)[C@@H]2[C@@H]3C(=O)N(c4cccc(Oc5ccccc5)c4)C(=O)[C@@H]3CC[C@H]12,0.0532 (inactive),0.111,1.33,-0.14 (inactive)
CCCNC(=O)OC[C@H]1O[C@H](CCON=Cc2ccc(C(=O)N3[C@H](c4ccc(C)cc4)[C@@H](C)CC[C@H]3C(=O)OC)cc2)C=C[C@@H]1Oc1ccc(OC)cc1,0.236 (inactive),0.257,-2.3,-2.32 (inactive)
CO[C@H]1COC(=O)CC=C[C@H](C)COC(=O)[C@@H](C)NC(=O)CC=C[C@@H]1C,0.0921 (inactive),0.424,-1.19,-1.07 (inactive)
COc1ccc(O[C@H]2C=C[C@@H](c3ccccc3)O[C@@H]2CON=C(C)CCC(=O)OC[C@H]2O[C@H](c3ccccc3)C=C[C@@H]2Oc2ccc(OC)cc2)cc1,0.392 (inactive),-0.0127,-1.61,-0.19 (inactive)
O=C1[C@H]2[C@H]3[C@H](O)[C@H](O)CC(=NOCc4ccccc4)[C@@H]3CC[C@H]2C(=O)N1C[C@@H]1CCCO1,-0.308 (inactive),0.625,-0.0671,-1.49 (inactive)
CC(C)(C)N1C(=O)[C@H]2[C@H]3[C@H](O)C=CC(=O)[C@@H]3CC[C@H]2C1=O,0.127 (inactive),0.16,-0.0484,0.14 (inactive)
C=CC[C@@H]1C=C[C@H](ON=C(C)CCC(=O)OC[C@H]2O[C@H](c3ccccc3)C=C[C@@H]2Oc2ccc(OC)cc2)[C@@H](CO)O1,0.0195 (inactive),0.595,0.298,-5.41 (inactive)
CCOC(=O)NN=C1C[C@@H](O)[C@@H](O)[C@@H]2[C@@H]3C(=O)N([C@@H](C)c4ccccc4)C(=O)[C@@H]3CC[C@@H]12,-0.235 (inactive),0.519,0.156,-1.84 (inactive)
CC=CC1=C(CO)C(=O)[C@@H]2O[C@@H]2C1=O,3.73 (inactive),0.736,0.908,-3.53 (inactive)
CCOC(=O)[C@H](CC(C)C)NC(=O)CCC1CC(OC(=O)NCc2cccc3ccccc23)CC2(CCCC(COC(=O)NCCCN3CCCC3=O)O2)O1 (some centres undefined),-0.0359 (inactive),0.524,-1.92,-4.61 (inactive)
O=C1C[C@@H](O)[C@@H](O)[C@@H]2[C@@H]3C(=O)N(C[C@@H]4CCCO4)C(=O)[C@@H]3CC[C@H]12,0.195 (inactive),0.156,0.116,0.195 (inactive)
CCOC(=O)NN=C1C[C@@H](O)[C@@H](O)[C@@H]2[C@@H]3C(=O)N(C(C)(C)C)C(=O)[C@@H]3CC[C@H]12,-0.188 (inactive),0.29,0.202,0.772 (inactive)
CC(CCN1CCCCc2nc(C)c(C)cc21)=NO[C@H](C)c1cn([C@H](CO)Cc2ccccc2)nn1,-0.28 (inactive),0.542,-1.56,-5.13 (inactive)
COC(=O)CC=C[C@@H](C)[C@@H](C=NOC[C@H]1O[C@H](c2ccccc2)C=C[C@@H]1Oc1ccc(OC)cc1)OC,0.0079 (inactive),-0.294,0.201,-2.94 (inactive)
C#CCCCON=C1[C@H]2CCn3c(=O)n(-c4ccccc4)c(=O)n3[C@H]2[C@H](O)[C@@H]2O[C@H]12,0.245 (inactive),0.193,-1.19,0.241 (inactive)
COc1cccc([C@@H]2Oc3ccc(OC)cc3C(=O)[C@H]2O)c1,0.565 (inactive),0.65,-1.09,-0.169 (inactive)

Structure (SMILES),composite z-score [1],composite z-score (XIP peptide (Xip251-270)),z-score [2],z-score [3]
C=CC[C@@H]1C=C[C@H](ON=C[C@@H](C)[C@H](OCc2ccccc2)C(C)C)[C@@H](CO)O1,0.142 (inactive),0.256,0.395,-4.51 (inactive)
COc1ccc(COC(=O)NN=C2C[C@@H](O)[C@@H](O)[C@@H]3[C@@H]4C(=O)N(Cc5ccccc5)C(=O)[C@@H]4CC[C@H]23)cc1,0.0712 (inactive),-0.0564,0.908,-1.81 (inactive)
CCOC(=O)[C@H](Cc1ccccc1)NC(=O)CCC1CC(OC(=O)NCCc2ccc(F)cc2)CC2(CCCC(COC(=O)NCC3CCCCC3)O2)O1 (some centres undefined),0.233 (inactive),0.605,-1.82,-2.33 (inactive)
COc1cccc([C@H]2Oc3ccc(OC)cc3C(=NO[C@@H]3O[C@H](COC(C)=O)[C@@H](OC(C)=O)[C@H](OC(C)=O)[C@H]3OC(C)=O)[C@@H]2O)c1,-0.481 (inactive),-0.172,0.956,-5.19 (inactive)
O=C(NN=C1C[C@@H](O)[C@@H](O)[C@@H]2[C@@H]3C(=O)N(C[C@@H]4CCCO4)C(=O)[C@@H]3CC[C@H]12)OCc1ccccc1,-0.526 (inactive),-0.314,0.0837,0.901 (inactive)
COC(=O)CC=C[C@@H](C)[C@@H](C=NO[C@H](C)c1cn([C@H](CO)Cc2ccccc2)nn1)OC,0.312 (inactive),0.367,-0.866,-1.89 (inactive)
C#CCCCON=C1C[C@@H](O)[C@@H](O)[C@@H]2[C@@H]3C(=O)N(CC)C(=O)[C@@H]3CC[C@@H]12,0.901 (inactive),0.555,-0.0961,-0.918 (inactive)
CCCNC(=O)OC[C@H]1O[C@H](CCON=C(C)C)C=C[C@@H]1Oc1ccc(OC)cc1,0.771 (inactive),0.219,1.07,0.928 (inactive)
C=Cc1ccc([C@H]2N[C@H](C(=O)O)CC[C@@H]2C)cc1,-0.132 (inactive),-0.0045,2.18,-0.69 (inactive)
CCOC(=O)[C@H](CC(C)C)NC(=O)CCC1CC(OC(=O)NCCc2ccc(F)cc2)CC2(CCCC(COC(=O)NCCc3ccccc3OC)O2)O1 (some centres undefined),0.742 (inactive),0.578,-1.89,-2.36 (inactive)
CO[C@@H]1COC(=O)[C@@H](C)COC(=O)[C@@H](C)NC(=O)CC=C[C@@H]1C,0.0875 (inactive),0.304,-1.52,-0.701 (inactive)
CC(C)[C@@H](OCc1ccccc1)[C@H](C)C=NOC[C@@H](O)COCc1ccco1,-0.0277 (inactive),-0.273,1.4,-2.74 (inactive)
CCc1cc2c(nc1CC)CCN(CCC(C)=NO[C@@H](C)c1cn([C@H](CO)Cc3ccccc3)nn1)C2,0.444 (inactive),0.704,-1.72,-6.65 (inactive)
CO[C@@H]1COC(=O)CC=C[C@@H](C)[C@H](OC)COC(=O)[C@@H](C)COC(=O)CC=C[C@H]1C,-0.0671 (inactive),-0.497,0.301,0.372 (inactive)
CCOC(=O)[C@H](CC(C)C)NC(=O)CCC1CC(OC(=O)NCCc2ccc(F)cc2)CC2(CCCC(COC(=O)NCC(c3ccccc3)c3ccccc3)O2)O1 (some centres undefined),0.298 (inactive),0.836,-1.02,-6.92 (inactive)
COC(=O)CC=C[C@@H](C)[C@@H](C=NOC(C)CN1CCCc2nc(C)c(C)cc21)OC (some centres undefined),0.327 (inactive),0.274,0.004,-1.24 (inactive)
CC(C)CON=C1C[C@@H](O)[C@@H](O)[C@@H]2[C@@H]3C(=O)N(C(C)(C)C)C(=O)[C@@H]3CC[C@H]12,1.9 (inactive),0.494,1.75,-0.219 (inactive)
C=C(C)C(=O)OCC1CN2[C@@H](CC[C@@H](C)[C@@H]2c2ccc(Br)cc2)C(=O)O1 (some centres undefined),-0.0135 (inactive),0.446,-0.19,-1.71 (inactive)
CO[C@H]1COC(=O)CC=C[C@@H](C)[C@H](OC)COC(=O)CCC[C@@H]1C,-0.283 (inactive),-0.15,0.0095,-0.51 (inactive)
CO[C@H]1COC(=O)[C@@H](Cc2ccccc2)NC(=O)[C@@H](C)COC(=O)CCC[C@@H]1C,0.0283 (inactive),0.171,-0.0331,-0.733 (inactive)
CC(CCN1CCc2nc(-c3ccccc3)c(-c3ccccc3)cc2C1)=NOC[C@@H](O)COCc1ccco1,1.58 (inactive),0.54,0.329,-5.11 (inactive)
CC(C)CCN1CCc2nc(COc3ccccc3)c3c(c2C1)CO[C@@H](C)C3,0.0821 (inactive),0.143,0.329,-5.02 (inactive)
COC(=O)[C@@H]1CC[C@H](C)[C@@H](c2ccc(C)cc2)N1C(=O)c1ccc(C=NO[C@@H](C)c2cn([C@H](CO)Cc3ccccc3)nn2)cc1,-0.0658 (inactive),0.739,-0.309,-5.13 (inactive)
